This passage reports inhibition results from ChEMBL document CHEMBL1961873, “Compounds: GSK PKIS; Assays: Nanosyn kinase panel” (2012).

In assay [1] the target is High affinity nerve growth factor receptor (Homo sapiens) (UniProt P04629). The settings on record: at 1 µM.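 Note: each value is the mean percent inhibition of TRKA.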
The target in assay [2] is BDNF/NT-3 growth factors receptor (Homo sapiens) (UniProt Q16620). The settings on record: at 0.1 µM.
Assay [3] shares this target. The settings on record: at 1 µM.
The target of assay [4] is NT-3 growth factor receptor (Homo sapiens) (UniProt Q16288). The settings on record: at 0.1 µM.
Chain of NT-3 growth factor receptor (Homo sapiens) (Q16288 32-839 limits assumed): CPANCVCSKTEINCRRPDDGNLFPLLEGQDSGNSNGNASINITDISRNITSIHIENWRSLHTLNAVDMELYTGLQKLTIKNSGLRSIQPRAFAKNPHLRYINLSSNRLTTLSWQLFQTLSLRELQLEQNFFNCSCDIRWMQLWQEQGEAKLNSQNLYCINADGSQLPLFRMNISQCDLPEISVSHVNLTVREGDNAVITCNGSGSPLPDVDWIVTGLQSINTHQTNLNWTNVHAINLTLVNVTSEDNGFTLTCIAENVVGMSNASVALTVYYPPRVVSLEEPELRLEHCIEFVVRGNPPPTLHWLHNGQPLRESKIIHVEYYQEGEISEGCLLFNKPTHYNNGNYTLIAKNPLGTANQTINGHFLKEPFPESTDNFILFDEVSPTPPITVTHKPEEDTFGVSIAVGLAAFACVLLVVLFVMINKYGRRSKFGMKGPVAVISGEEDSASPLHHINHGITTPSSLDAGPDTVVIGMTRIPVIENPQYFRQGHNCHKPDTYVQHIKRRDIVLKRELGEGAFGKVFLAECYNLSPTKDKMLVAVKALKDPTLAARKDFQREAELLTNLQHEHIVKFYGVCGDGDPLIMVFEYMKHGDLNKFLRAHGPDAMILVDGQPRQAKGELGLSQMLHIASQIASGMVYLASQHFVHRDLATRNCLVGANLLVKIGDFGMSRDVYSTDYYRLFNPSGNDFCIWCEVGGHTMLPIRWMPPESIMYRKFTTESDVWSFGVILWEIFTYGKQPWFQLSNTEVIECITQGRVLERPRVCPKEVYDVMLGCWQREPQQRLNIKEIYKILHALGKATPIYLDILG
Assay [5] shares this target. The settings on record: at 1 µM.
In assay [6] the target is T1, Tyrosine-protein kinase TXK (Homo sapiens) (UniProt P42681).
T1 sequence (whole entry): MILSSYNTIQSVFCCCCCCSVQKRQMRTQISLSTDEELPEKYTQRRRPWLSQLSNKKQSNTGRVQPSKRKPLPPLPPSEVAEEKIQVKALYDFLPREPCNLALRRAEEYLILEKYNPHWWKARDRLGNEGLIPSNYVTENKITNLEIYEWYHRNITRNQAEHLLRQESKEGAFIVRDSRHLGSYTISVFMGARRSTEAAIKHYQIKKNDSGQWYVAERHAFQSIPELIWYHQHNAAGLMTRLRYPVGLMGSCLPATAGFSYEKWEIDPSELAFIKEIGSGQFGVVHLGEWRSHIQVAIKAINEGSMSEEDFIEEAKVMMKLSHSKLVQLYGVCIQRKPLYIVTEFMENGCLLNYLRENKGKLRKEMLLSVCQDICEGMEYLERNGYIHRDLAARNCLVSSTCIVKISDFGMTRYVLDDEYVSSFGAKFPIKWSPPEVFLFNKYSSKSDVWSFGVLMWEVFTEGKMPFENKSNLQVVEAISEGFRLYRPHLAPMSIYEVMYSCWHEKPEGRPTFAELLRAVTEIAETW
The settings on record: at 0.1 µM.

Assay [7] has as its target T1, Tyrosine-protein kinase TXK (Homo sapiens). The settings on record: at 1 µM.
Assay [8] concerns the target Non-receptor tyrosine-protein kinase TYK2 (Homo sapiens) (UniProt P29597). The settings on record: at 0.1 µM.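 Note: each value is a mean of the inhibition readings.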
Assay [9] deals with T2, Dual specificity protein kinase TTK (Homo sapiens) (UniProt P33981).
T2 sequence (whole entry): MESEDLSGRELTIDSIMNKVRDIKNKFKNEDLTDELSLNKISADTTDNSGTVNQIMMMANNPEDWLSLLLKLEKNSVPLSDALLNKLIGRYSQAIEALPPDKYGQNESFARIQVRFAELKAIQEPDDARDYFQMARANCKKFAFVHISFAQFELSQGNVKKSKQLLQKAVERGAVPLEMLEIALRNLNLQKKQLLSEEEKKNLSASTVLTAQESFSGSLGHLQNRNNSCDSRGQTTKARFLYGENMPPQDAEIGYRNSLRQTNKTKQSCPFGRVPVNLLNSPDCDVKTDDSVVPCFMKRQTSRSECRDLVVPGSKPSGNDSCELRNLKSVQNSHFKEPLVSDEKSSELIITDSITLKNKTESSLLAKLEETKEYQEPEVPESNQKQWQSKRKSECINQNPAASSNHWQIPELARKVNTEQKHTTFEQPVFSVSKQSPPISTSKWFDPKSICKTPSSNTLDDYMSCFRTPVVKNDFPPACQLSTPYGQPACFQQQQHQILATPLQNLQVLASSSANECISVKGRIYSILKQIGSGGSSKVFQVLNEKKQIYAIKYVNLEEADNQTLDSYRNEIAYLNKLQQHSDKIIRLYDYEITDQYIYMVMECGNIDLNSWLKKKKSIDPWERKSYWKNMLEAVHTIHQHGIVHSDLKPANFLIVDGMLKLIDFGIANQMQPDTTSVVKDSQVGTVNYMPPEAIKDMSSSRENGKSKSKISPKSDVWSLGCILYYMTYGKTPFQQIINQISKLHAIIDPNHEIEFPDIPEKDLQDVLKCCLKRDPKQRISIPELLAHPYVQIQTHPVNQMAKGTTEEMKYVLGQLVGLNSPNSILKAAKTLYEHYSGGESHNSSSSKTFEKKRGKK
The settings on record: at 1 µM.

The target in assay [10] is T3, Aurora kinase A (Homo sapiens) (UniProt O14965).
T3 sequence (whole entry): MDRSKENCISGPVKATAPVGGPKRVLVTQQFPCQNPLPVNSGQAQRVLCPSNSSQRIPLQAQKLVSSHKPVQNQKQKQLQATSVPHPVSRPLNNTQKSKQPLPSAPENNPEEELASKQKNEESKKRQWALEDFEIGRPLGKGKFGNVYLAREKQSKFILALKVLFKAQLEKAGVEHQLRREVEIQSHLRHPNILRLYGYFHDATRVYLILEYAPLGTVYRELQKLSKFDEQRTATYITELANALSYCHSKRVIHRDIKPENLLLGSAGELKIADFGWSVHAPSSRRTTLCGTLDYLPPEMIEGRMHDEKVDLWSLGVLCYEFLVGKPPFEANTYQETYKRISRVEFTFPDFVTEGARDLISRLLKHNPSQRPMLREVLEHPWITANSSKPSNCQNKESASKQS
The settings on record: at 0.1 µM.

The target in assay [11] is T3, Aurora kinase A (Homo sapiens). The settings on record: at 1 µM.
Assay [12] concerns the target Aurora kinase B (Homo sapiens) (UniProt Q96GD4). The settings on record: at 0.1 µM.
For assay [13] the target is unchanged. The settings on record: at 1 µM.
Assay [14] has as its target T4, Aurora kinase C (Homo sapiens) (UniProt Q9UQB9).
T4 sequence (whole entry): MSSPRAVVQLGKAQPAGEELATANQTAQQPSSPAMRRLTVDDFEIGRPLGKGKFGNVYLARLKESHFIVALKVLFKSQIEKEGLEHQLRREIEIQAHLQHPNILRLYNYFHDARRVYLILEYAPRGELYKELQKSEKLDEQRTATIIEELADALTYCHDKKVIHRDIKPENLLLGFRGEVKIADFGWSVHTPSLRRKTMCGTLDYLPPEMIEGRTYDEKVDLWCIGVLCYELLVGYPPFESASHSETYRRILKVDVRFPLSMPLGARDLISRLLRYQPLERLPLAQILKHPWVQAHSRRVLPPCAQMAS
The settings on record: at 0.1 µM.

Assay [15] concerns the target T4, Aurora kinase C (Homo sapiens). The settings on record: at 1 µM.
Assay [16] has as its target Serine/threonine-protein kinase 10 (Homo sapiens) (UniProt O94804). The settings on record: at 0.1 µM.
For assay [17] the target is unchanged. The settings on record: at 1 µM.
Assay [18] addresses T5, Mitogen-activated protein kinase kinase kinase kinase 2 (Homo sapiens) (UniProt Q12851).
T5 sequence (whole entry): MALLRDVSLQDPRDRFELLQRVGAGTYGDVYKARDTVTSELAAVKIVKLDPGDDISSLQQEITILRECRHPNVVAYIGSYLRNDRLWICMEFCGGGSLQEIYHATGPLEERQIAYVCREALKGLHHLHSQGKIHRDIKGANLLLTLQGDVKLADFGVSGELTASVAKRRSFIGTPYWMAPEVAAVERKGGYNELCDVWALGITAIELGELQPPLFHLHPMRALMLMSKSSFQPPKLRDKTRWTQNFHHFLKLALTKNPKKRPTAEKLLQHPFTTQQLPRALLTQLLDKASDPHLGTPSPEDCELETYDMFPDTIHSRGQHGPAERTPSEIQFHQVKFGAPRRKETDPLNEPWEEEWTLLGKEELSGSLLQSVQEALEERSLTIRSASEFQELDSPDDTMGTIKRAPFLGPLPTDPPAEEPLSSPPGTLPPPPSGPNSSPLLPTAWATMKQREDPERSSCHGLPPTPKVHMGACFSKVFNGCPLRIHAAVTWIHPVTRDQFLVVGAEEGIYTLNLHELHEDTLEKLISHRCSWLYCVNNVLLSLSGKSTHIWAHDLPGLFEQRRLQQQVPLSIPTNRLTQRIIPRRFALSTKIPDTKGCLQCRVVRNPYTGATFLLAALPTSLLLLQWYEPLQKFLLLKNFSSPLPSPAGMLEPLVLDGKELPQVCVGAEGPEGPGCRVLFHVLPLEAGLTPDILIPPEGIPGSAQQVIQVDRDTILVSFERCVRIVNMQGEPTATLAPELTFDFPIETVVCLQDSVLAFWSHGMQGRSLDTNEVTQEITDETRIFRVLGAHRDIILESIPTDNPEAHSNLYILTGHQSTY
The settings on record: at 0.1 µM.

Assay [19] has as its target T5, Mitogen-activated protein kinase kinase kinase kinase 2 (Homo sapiens). The settings on record: at 1 µM.
The target of assay [20] is Mitogen-activated protein kinase kinase kinase kinase 4 (Homo sapiens) (UniProt O95819). The settings on record: at 0.1 µM.

Chain of Non-receptor tyrosine-protein kinase TYK2 (Homo sapiens) (P29597 whole entry): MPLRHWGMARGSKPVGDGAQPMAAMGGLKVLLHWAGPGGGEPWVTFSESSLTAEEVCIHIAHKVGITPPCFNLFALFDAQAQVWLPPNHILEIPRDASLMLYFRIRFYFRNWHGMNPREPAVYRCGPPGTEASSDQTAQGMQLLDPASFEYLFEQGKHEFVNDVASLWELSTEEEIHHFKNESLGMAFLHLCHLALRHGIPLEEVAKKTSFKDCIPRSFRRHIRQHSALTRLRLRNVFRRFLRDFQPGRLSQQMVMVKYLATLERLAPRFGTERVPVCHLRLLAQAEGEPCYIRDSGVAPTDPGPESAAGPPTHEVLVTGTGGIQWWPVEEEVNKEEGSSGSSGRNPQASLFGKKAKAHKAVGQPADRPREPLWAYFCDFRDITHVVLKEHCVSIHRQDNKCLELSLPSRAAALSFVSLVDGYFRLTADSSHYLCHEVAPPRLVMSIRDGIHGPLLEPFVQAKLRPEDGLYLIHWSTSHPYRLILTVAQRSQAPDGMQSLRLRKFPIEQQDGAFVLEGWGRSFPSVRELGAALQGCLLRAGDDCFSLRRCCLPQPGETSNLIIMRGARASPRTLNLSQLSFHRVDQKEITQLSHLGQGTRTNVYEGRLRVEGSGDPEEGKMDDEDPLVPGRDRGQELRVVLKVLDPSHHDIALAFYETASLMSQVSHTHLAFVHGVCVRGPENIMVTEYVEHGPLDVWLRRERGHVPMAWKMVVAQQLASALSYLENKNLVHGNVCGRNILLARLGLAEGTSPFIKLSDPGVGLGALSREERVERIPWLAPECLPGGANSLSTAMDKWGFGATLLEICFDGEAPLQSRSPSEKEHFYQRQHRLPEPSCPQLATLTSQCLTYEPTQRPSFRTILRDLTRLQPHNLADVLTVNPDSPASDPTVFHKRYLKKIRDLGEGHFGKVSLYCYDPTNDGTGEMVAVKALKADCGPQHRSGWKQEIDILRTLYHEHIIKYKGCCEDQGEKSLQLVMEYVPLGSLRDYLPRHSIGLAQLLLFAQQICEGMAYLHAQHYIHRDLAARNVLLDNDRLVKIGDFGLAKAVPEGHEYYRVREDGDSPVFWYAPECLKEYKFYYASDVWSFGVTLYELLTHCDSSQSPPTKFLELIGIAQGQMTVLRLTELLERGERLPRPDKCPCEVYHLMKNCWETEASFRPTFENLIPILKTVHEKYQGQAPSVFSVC
Chain of BDNF/NT-3 growth factors receptor (Homo sapiens) (Q16620 32-822 limits assumed): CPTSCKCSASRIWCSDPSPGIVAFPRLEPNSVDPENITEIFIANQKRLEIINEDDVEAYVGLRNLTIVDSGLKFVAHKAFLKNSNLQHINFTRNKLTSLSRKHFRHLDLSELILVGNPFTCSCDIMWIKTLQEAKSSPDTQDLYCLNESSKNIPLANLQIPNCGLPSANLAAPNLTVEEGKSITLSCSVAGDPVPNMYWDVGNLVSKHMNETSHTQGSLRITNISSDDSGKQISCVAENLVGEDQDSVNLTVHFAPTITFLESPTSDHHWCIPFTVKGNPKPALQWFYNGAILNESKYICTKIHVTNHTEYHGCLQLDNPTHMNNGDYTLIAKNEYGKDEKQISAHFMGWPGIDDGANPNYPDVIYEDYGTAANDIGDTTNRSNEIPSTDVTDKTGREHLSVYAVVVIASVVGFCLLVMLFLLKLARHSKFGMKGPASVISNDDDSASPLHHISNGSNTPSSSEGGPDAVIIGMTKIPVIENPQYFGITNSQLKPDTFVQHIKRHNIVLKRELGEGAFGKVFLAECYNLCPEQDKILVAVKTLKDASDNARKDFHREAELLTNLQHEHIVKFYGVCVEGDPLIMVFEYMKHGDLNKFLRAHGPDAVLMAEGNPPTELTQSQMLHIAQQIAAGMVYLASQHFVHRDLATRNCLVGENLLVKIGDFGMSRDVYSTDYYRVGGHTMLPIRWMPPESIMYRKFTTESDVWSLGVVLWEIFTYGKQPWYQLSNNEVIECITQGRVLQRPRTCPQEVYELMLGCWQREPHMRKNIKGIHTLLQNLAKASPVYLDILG
Chain of High affinity nerve growth factor receptor (Homo sapiens) (P04629 33-796 limits assumed): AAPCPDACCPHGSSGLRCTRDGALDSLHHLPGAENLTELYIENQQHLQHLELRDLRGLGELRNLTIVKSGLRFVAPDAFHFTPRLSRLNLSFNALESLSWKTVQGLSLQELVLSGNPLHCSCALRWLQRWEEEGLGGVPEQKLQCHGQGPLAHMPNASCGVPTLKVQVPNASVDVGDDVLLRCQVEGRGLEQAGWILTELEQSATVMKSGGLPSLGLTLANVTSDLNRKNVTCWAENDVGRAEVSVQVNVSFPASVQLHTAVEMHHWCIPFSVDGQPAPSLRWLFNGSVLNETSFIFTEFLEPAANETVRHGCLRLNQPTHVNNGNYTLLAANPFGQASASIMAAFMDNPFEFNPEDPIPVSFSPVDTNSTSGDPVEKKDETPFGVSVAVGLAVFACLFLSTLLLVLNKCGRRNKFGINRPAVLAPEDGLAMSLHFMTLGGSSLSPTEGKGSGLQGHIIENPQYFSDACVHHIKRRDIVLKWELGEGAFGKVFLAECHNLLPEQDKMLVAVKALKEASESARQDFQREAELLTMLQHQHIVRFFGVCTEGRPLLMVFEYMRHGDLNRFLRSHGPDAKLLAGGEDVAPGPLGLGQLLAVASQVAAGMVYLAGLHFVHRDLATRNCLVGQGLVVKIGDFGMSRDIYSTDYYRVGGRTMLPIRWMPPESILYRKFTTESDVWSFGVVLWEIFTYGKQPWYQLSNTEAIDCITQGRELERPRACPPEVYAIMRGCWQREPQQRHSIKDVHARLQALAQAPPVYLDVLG
Chain of Serine/threonine-protein kinase 10 (Homo sapiens) (O94804 whole entry, looked up): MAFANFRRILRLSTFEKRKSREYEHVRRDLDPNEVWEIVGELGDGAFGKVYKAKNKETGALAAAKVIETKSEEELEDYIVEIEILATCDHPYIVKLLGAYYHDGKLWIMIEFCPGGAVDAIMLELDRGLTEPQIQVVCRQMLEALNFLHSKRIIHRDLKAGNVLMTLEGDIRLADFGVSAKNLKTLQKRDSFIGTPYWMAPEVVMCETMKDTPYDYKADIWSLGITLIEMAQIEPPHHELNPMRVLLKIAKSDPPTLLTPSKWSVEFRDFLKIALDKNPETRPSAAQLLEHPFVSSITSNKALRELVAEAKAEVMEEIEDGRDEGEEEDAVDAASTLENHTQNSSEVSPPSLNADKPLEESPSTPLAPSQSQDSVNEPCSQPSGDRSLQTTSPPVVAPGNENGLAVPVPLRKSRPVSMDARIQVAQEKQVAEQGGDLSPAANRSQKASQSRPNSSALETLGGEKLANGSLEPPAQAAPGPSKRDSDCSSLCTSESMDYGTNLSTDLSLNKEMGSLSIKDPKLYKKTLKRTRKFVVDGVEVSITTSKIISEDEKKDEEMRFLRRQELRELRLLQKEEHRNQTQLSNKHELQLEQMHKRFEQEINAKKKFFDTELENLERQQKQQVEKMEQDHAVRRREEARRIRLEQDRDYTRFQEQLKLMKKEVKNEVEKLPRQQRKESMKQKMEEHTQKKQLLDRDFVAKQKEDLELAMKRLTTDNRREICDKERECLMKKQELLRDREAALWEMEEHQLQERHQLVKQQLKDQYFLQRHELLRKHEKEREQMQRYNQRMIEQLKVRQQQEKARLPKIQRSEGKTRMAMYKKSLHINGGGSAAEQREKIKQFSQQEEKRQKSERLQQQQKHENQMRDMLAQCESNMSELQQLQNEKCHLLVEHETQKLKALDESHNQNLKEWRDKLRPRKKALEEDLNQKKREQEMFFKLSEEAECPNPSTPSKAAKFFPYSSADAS
Chain of Aurora kinase B (Homo sapiens) (Q96GD4 whole entry): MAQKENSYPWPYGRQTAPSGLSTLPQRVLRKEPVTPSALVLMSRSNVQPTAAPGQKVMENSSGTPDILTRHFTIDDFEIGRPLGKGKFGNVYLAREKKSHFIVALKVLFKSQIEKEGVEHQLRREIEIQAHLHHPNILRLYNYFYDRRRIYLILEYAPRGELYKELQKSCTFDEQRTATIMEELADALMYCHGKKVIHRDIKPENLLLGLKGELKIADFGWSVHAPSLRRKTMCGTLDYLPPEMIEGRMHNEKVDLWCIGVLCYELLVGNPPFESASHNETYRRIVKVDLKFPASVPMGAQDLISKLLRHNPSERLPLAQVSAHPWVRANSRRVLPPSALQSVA

Regarding `COc1cc(Nc2ncc(-c3ccccc3)o2)cc(OC)c1`, the inhibition in assay [1] is 19.7%; in [2], 8.32%; in assay [3] it was 35.2%; in assay [4], 6.57%; in assay [5], 30.5%; in [6], -1%. Also, the inhibition in assay [7] was 8.54%; in assay [8], -5.97%; in [9], 11.9%; in assay [10] it was 5.61%; in [11], 30.3%; in assay [12], 5%. The inhibition was 19.7% in assay [13]; 3.27% in assay [14]; 29.6% in assay [15]; 8.54% in assay [16]; 12.9% in assay [17]; 0.95% in assay [18]. The values for the inhibition in [19] and in assay [20] were 7.2% and 7.08%, respectively.

As for `O=C(Nc1n[nH]c2nnc(-c3cccnc3)cc12)C1CC1`, the inhibition in assay [1] is -0.64%; in assay [2], -0.74%; in assay [3], 0.57%; in assay [4], -0.44%; in assay [5], -0.22%; in [6], 0.3%. Also, the inhibition in [7] was found to be 2.21%; in [8], 1.8%; in assay [9], 2.14%; in assay [10], 0.85%; in assay [11], 0.07%; in [12], 0.12%. Further, the inhibition in assay [13] is 3.67%; in assay [14], -1.84%; in [15] it was 3.75%; in assay [16], -0.21%; in assay [17], 0.78%; in assay [18] it was 0.63%. Further, the inhibition amounted to 1.06% in assay [19] and 3.78% in assay [20].

Turning to `Cc1nnc(-c2cccc(-c3ccc(C(=O)NCC4CC4)cc3)c2)o1`, the inhibition in assay [1] turned out to be 1.38%; in assay [2], 2.02%; in [3], 4.55%; in assay [4] it was 3.7%; in assay [5], 3.95%; in assay [6], 2.44%. In addition, the inhibition is 3.16% in [7]; -5.67% in assay [8]; 0.98% in assay [9]; 1.82% in assay [10]; 7.79% in [11]; 3.21% in assay [12]. Also, the inhibition in assay [13] is 3.09%; in assay [14] it was 1.3%; in assay [15] it was -4.74%; in [16] it was 6.23%; in assay [17], 7.39%; in assay [18] it was 1.46%. Further, the inhibition in [19] is 3.14%; in assay [20], 7.44%.

Take `O=C(O[C@H]1CN[C@H](C#Cc2cc3ncnc(Nc4ccc5c(cnn5Cc5ccccc5)c4)c3s2)C1)N1CCOCC1`: the inhibition was 2.5% in assay [1]; -1.64% in assay [2]; -0.38% in assay [3]; -0.59% in [4]; 1.3% in [5]; 0.8% in assay [6]. Moreover, the inhibition in [7] amounted to 2.69%; in assay [8], 1.26%; in [9] it was 6.25%; in [10], 1.41%; in assay [11], 3.44%; in assay [12], 0.76%. The inhibition in assay [13] amounted to 11.1%; in [14], 2.11%; in [15], 27.6%; in assay [16], 0.93%; in assay [17] it was 7.07%; in [18], 0.52%. Further, the inhibition in [19] is 2.14%; in assay [20], -0.91%.

On to `CCS(=O)(=O)c1ccc(OC)c(Nc2ncc(-c3cccc(F)c3)o2)c1`, for which the inhibition in assay [1] came to 42.8%; in assay [2], 10%; in assay [3] it was 47.2%; in assay [4], 12%; in assay [5] it was 48.1%; in assay [6], 17.2%. The inhibition in assay [7] is 56%; in [8], -0.94%; in assay [9], 8.85%; in assay [10] it was 7.01%; in assay [11] it was 26.8%; in [12], 4.7%. Also, the inhibition came out at 3.78% in [13]; 0.03% in [14]; 5.54% in assay [15]; 12% in assay [16]; 24.3% in assay [17]; 1.31% in [18]. Besides, the inhibition was 8.13% in assay [19] and 6.47% in assay [20].
